These results are taken from PubChem BioAssay (NCI).

The panel holds about 83,000 compounds, 20% with a hit somewhere; the sample as a whole holds those more often.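 Negative percent growth values reflect cell death: -40 means 40% of the cells present at the start died, and -100 means all died.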 Values without a mark were called inactive. Activity calls are given as the source filed them. The calls were made as follows: active = growth percent below 10; inactive = the rest.

Common to all, as to assay: NCI-60 one-dose screen, 48 h (100 = growth as untreated, 0 = no growth, -100 = all killed)
One experiment has as its system HCT-15 colon. To be noted: 10 µM unless noted.
Another experiment deals with HT29 colon. Particulars: 10 µM unless noted.
Another experiment has as its system SNB-75 CNS. To be noted: 10 µM unless noted.
Another experiment has as its system SNB-19 CNS. To be noted: 10 µM unless noted.
A further experiment relates to U251 CNS. Particulars: 10 µM unless noted.
The next experiment concerns PC-3 prostate. To be noted: 10 µM unless noted.
The subject of a further experiment is SK-MEL-5 melanoma. To be noted: 10 µM unless noted.
The subject of the next experiment is UACC-62 melanoma. To be noted: 10 µM unless noted.
The test system of another experiment is LOX IMVI melanoma. Particulars: 10 µM unless noted.
Another experiment relates to SK-MEL-28 melanoma. To be noted: 10 µM unless noted.
A further experiment has as its system SK-MEL-2 melanoma. To be noted: 10 µM unless noted.
The subject of the next experiment is EKVX NSCLC. Particulars: 10 µM unless noted.
Another experiment concerns SN12C renal. Particulars: 10 µM unless noted.
The subject of a further experiment is UO-31 renal. To be noted: 10 µM unless noted.
The test system of a further experiment is TK-10 renal. Particulars: 10 µM unless noted.
A further experiment concerns ACHN renal. Particulars: 10 µM unless noted.
The next experiment relates to CAKI-1 renal. To be noted: 10 µM.
The test system of a further experiment is A498 renal. To be noted: 10 µM unless noted.
The next experiment relates to CCRF-CEM leukemia. Particulars: 10 µM unless noted.
The test system of the next experiment is MOLT-4 leukemia. Particulars: 10 µM unless noted.

In the case of `C/C(=C(/C)C1CC1CCN(C(=O)c1ccc([N+](=O)[O-])cc1)S(=O)(=O)c1ccc(C)cc1)C1CCCCC1` (stereo not given), the growth in the experiment on HCT-15 colon is 98.1%; in the experiment with HT29 colon it was 99.2%; in the experiment on SNB-75 CNS it was 106%; in the experiment on SNB-19 CNS, 92.5%; with U251 CNS it was 94.7%; in the experiment on PC-3 prostate, 85.4%. The growth was 99.4% with SK-MEL-5 melanoma; 79.7% in the experiment on UACC-62 melanoma; 93.9% in the experiment on LOX IMVI melanoma; 101% in the experiment with SK-MEL-28 melanoma; 102% with SK-MEL-2 melanoma; 82.4% in the experiment with EKVX NSCLC. Besides, the growth in the experiment on SN12C renal is 91.8%; in the experiment with UO-31 renal, 92.2%; in the experiment with TK-10 renal, 108%; in the experiment on ACHN renal it was 99%; in the experiment on CAKI-1 renal, 84.9%; in the experiment with A498 renal, 105%. The growth in the experiment on CCRF-CEM leukemia was 93.6%; with MOLT-4 leukemia, 80.3%.

`Cc1ccc(-c2nnc3sc(C4=Cc5ccccc5OC=C4)nn23)cc1`: the growth is 92.9% in the experiment with HCT-15 colon; 101% with HT29 colon; 79.1% in the experiment with SNB-75 CNS; 92.1% with SNB-19 CNS; 96.6% in the experiment on U251 CNS; 96.7% in the experiment with PC-3 prostate. Also, the growth in the experiment with SK-MEL-5 melanoma was 92.2%; in the experiment with UACC-62 melanoma, 91.6%; with LOX IMVI melanoma, 116%; with SK-MEL-28 melanoma, 97.1%; with SK-MEL-2 melanoma it was 104%; in the experiment on EKVX NSCLC, 99.4%. Further, the growth in the experiment on SN12C renal was 97.3%; in the experiment with UO-31 renal it was 87.3%; in the experiment on TK-10 renal it was 89.1%; with ACHN renal, 105%; with CAKI-1 renal, 79.6%; in the experiment with A498 renal, 61.6%. The growth with CCRF-CEM leukemia is 105%; with MOLT-4 leukemia it was 82.8%.

On to `O=C1CC2(CCOCC2)Oc2ncccc21`, for which the growth is -62.6% (active) in the experiment with HCT-15 colon; 49.8% in the experiment with HT29 colon; 115% in the experiment on SNB-75 CNS; 51.4% in the experiment with SNB-19 CNS; 22.3% in the experiment on U251 CNS; 88.7% in the experiment with PC-3 prostate. For the same molecule, the growth with SK-MEL-5 melanoma was 100%; in the experiment with UACC-62 melanoma it was 61.1%; with LOX IMVI melanoma it was -78.7% (active); with SK-MEL-28 melanoma it was -22.3% (active); in the experiment on SK-MEL-2 melanoma, 95.9%; in the experiment with EKVX NSCLC, 93.5%. For the same molecule, the growth with SN12C renal is 33.1%; in the experiment on UO-31 renal, 101%; in the experiment with TK-10 renal it was 60.5%; in the experiment on ACHN renal, 36.3%; in the experiment on CAKI-1 renal, 94.2%; in the experiment on A498 renal, 99.6%. Also, the growth with CCRF-CEM leukemia was 0.712% (active); in the experiment on MOLT-4 leukemia it was 13.5%.

As for `N#C/C(=C\c1ccc(-c2ccc(F)cc2)o1)C(=O)Nc1ncc(Cc2ccc(Cl)cc2Cl)s1`, the growth in the experiment with HCT-15 colon was -31.7% (active); in the experiment with HT29 colon, 6.93% (active); in the experiment with SNB-75 CNS it was 58.3%; in the experiment with SNB-19 CNS, -12.9% (active); with U251 CNS, 21.9%; in the experiment with PC-3 prostate, 1.25% (active). For the same molecule, the growth is 27.4% in the experiment on SK-MEL-5 melanoma; 15.9% with UACC-62 melanoma; -85.6% (active) in the experiment on LOX IMVI melanoma; 39.5% with SK-MEL-28 melanoma; 68.9% in the experiment with SK-MEL-2 melanoma; 9.87% (active) in the experiment on EKVX NSCLC. Further, the growth in the experiment on SN12C renal was -37.5% (active); in the experiment on UO-31 renal, 2.72% (active); with TK-10 renal, -4.43% (active); in the experiment on ACHN renal, 8.96% (active); in the experiment with CAKI-1 renal it was 14.2%; in the experiment on A498 renal, 72.1%. Besides, the growth with CCRF-CEM leukemia was 4.62% (active); with MOLT-4 leukemia, 30.8%.

With `CCn1c2ccc(/C=N/OCCCN(C)C)cc2c2cc(/C=N/OCCCN(C)C)ccc21`, the growth in the experiment on HCT-15 colon is -13% (active); with HT29 colon, -58.8% (active); in the experiment on SNB-75 CNS it was 82.8%; in the experiment on SNB-19 CNS, 59.3%; in the experiment on U251 CNS, -30.9% (active); with PC-3 prostate, 32.4%. Also, the growth was -95.6% (active) in the experiment with SK-MEL-5 melanoma; 10.6% in the experiment on UACC-62 melanoma; -91.8% (active) in the experiment with LOX IMVI melanoma; -33.8% (active) with SK-MEL-28 melanoma; 125% in the experiment with SK-MEL-2 melanoma; 48.6% in the experiment on EKVX NSCLC. In addition, the growth is 63.6% with SN12C renal; -90.4% (active) with UO-31 renal; 132% in the experiment with TK-10 renal; -15.5% (active) with ACHN renal; -16.5% (active) in the experiment on CAKI-1 renal; 54.1% in the experiment with A498 renal. Moreover, the growth with CCRF-CEM leukemia is 9.36% (active); with MOLT-4 leukemia, 0.746% (active).

For the molecule `CC(C)(C)OC(=O)N1CCN(S(=O)(=O)/N=C2\NC(=O)NC2=C(Cl)Cl)CC1`, the growth in the experiment on HCT-15 colon was 10.9%; in the experiment with HT29 colon, 106%; in the experiment with SNB-75 CNS, 99.9%; with SNB-19 CNS it was 81.1%; with U251 CNS it was 90.6%; in the experiment on PC-3 prostate, 97.5%. For the same molecule, the growth with SK-MEL-5 melanoma is 95.9%; with UACC-62 melanoma, 96.3%; with LOX IMVI melanoma it was 64.3%; with SK-MEL-28 melanoma, 85.7%; in the experiment on SK-MEL-2 melanoma, 88.9%; in the experiment with EKVX NSCLC, 90.8%. Moreover, the growth in the experiment on SN12C renal was 91.7%; in the experiment on UO-31 renal, 91.6%; in the experiment with TK-10 renal, 124%; in the experiment with ACHN renal, 99.5%; with CAKI-1 renal it was 98.8%; in the experiment on A498 renal, 83.7%. Besides, the growth in the experiment with CCRF-CEM leukemia is 29.4%; in the experiment on MOLT-4 leukemia, 89%.

Consider `O=C(NCCCNc1cc(-c2cn(-c3ccccc3)nc2-c2cccc(O)c2)ccn1)Nc1cc(C(F)(F)F)cc(C(F)(F)F)c1`, for which the growth in the experiment on HCT-15 colon is 33.4%; in the experiment with HT29 colon, 31.7%; with SNB-75 CNS it was 64.2%; with SNB-19 CNS, 68.5%; with U251 CNS, 51.5%; with PC-3 prostate, 39.9%. Moreover, the growth with SK-MEL-5 melanoma is 55.7%; in the experiment with UACC-62 melanoma, 73%; with LOX IMVI melanoma, 81.2%; with SK-MEL-28 melanoma, 83.7%; with SK-MEL-2 melanoma, 88.1%; in the experiment on EKVX NSCLC, 73.3%. For the same molecule, the growth in the experiment on SN12C renal was 79.4%; with UO-31 renal, 51.4%; in the experiment with TK-10 renal, 93.4%; in the experiment on ACHN renal, 92.6%; with CAKI-1 renal, 74.1%; in the experiment on A498 renal, 71.4%. In addition, the growth in the experiment with CCRF-CEM leukemia was 63.1%; in the experiment on MOLT-4 leukemia, 43.3%.

Take `O=c1c2ccccc2nc(COc2ccccc2)n1/N=C/C=C/c1ccccc1`: the growth is 76.9% in the experiment with HCT-15 colon; 98.1% with HT29 colon; 83.4% in the experiment with SNB-75 CNS; 82.9% in the experiment with SNB-19 CNS; 98.4% in the experiment on U251 CNS; 89.6% with PC-3 prostate. The growth in the experiment on SK-MEL-5 melanoma is 99.3%; with UACC-62 melanoma, 94.5%; with LOX IMVI melanoma, 72.1%; in the experiment on SK-MEL-28 melanoma, 94.3%; in the experiment on SK-MEL-2 melanoma, 94.5%; in the experiment on EKVX NSCLC, 86.2%. The growth in the experiment on SN12C renal is 87.6%; with UO-31 renal, 89.8%; with TK-10 renal, 106%; with ACHN renal, 96.8%; in the experiment on CAKI-1 renal, 103%; in the experiment on A498 renal, 98.6%. In addition, the figures for the growth in the experiment with CCRF-CEM leukemia and in the experiment on MOLT-4 leukemia were 84.3% and 97.1%, respectively.
